Assay outcomes as filed in PubChem.
ALR H2O2 inh: blocks human ALR sulfhydryl oxidase activity; purified ALR, DTT oxidation, H2O2 HRP-luminol luminescence; inhibition, % (concentration not given with the values); 3.8% of 290,000 active; AID 485317;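 active means mean replicate inhibition above about 79%, with every replicate also reaching it, limit read from the data; inconclusive means only one of the two criteria met; inactive means mean below limit and not every replicate reaching it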
Target sequence (P55789 whole entry, looked up): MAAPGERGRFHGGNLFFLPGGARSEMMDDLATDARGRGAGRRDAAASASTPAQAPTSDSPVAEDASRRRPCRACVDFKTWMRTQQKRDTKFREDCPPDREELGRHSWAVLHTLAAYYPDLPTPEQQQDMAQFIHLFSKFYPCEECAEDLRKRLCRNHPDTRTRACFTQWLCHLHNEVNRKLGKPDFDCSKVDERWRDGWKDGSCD
PfGluPho inh: PfG6PD (Plasmodium falciparum) enzyme inhibition | PfGluPho enzyme, NADPH resazurin-diaphorase fluorescence | inhibition, % at 20 µM | 0.78% of 350,000 active | AID 504690;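 active means inhibition reaching at least a set limit at 20 µM in the primary screen, cut at about 59% in these data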
PHOSPHO1 block: blocks human PHOSPHO1 phosphatase activity; 1.1% of 290,000 active; recombinant PHOSPHO1, absorbance phosphatase assay; inhibition, % at 13.3 µM; in the data active means inhibition above about 60%
PfM18AAP inh: PfM18AAP enzyme inhibition; AID 1822; inhibition, % at 7.35 µM; recombinant PfM18AAP, H-Glu-NHMec fluorogenic cleavage; 1.2% of 290,000 active;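 active means inhibition above the campaign mean inhibition over all tested compounds plus 3 SD, cut at about 28% in these data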
Cardio protect: modulators protecting cardiomyocytes from myocardial damage | H9c2 cardiomyocytes, H2O2 injury protection, ATPLite, 2 h | protection from H2O2 cell death, % at 20 µM | 0.63% of 360,000 active | AID 588492;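 active means compounds giving at least 50% protection of heart cells from peroxide-induced death in the single-dose screen, raw or plate-pattern-corrected value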
Each line names hits and unclear results; the compound was inactive in the other large screens. Most compounds without a hit are left out; they make up all but 5.6% or so of the library.

O=C(COC(=O)CNC(=O)c1ccco1)Nc1ncc(Cl)cc1Cl	none (no result: PHOSPHO1 block, PfM18AAP inh)
Clc1ccc(OCCSCc2nc3ccccc3[nH]2)cc1	PHOSPHO1 block 69
CC(=O)Nc1ccc(S(=O)(=O)Nc2nccs2)cc1	none
CCOC(=O)c1c(-c2ccsc2)csc1N	PHOSPHO1 block 92
CC1=C(SCc2ccccc2)C(=O)c2ccccc2C1=O	PfGluPho inh 105 (no result: ALR H2O2 inh, PHOSPHO1 block, PfM18AAP inh)
COc1ccc2[nH]c(=O)c(CN(CC3CCCO3)S(=O)(=O)c3ccccc3F)cc2c1 (configuration not stated)	Cardio protect 53
O=C(NNc1ccc(Cl)cc1)c1c(F)cccc1Cl	PfM18AAP inh 31.4
O=C(NCc1ccccc1)c1onc(CSc2ccc(F)c(F)c2)c1C(=O)NCc1ccccc1	none (no result: PHOSPHO1 block, PfM18AAP inh)
COC(=O)c1ccc(CSc2nnc(Nc3ccc(OC)cc3)s2)o1	PHOSPHO1 block 70.6
COc1ccc(NC(=O)Nc2cccc3c2O[C@H](CN(C)S(=O)(=O)c2cn(C)cn2)[C@@H](C)CN([C@H](C)CO)C3=O)cc1	none (no result: PHOSPHO1 block, PfM18AAP inh)
COc1cc(C2N(c3ccccc3)CCN2c2ccccc2)cc(OC)c1OC	ALR H2O2 inh 99.1
CC1=C(C(=O)N2CCOCC2)CC(CC(=O)NCCN2CCOCC2)C(=O)N1Cc1ccccc1 (configuration not stated)	none (no result: ALR H2O2 inh, PHOSPHO1 block, PfM18AAP inh)
COc1cc(-c2cc(NC=O)c3ncc(-c4ccccc4)n3c2)cc(OC)c1OC	Cardio protect 96 (no result: ALR H2O2 inh, PfGluPho inh, PHOSPHO1 block, PfM18AAP inh)
Cn1c(=O)c2[nH]c(NN=Cc3cccc(Br)c3)nc2n(C)c1=O	Cardio protect 50 (no result: ALR H2O2 inh, PHOSPHO1 block, PfM18AAP inh)
O=C(Cn1c(=O)oc2cc(S(=O)(=O)N3CCCCCC3)ccc21)NC1CCCCC1	none (no result: PfM18AAP inh)
O=C(Nc1ncccn1)c1ccc(C(F)(F)F)cc1	ALR H2O2 inh 97.2
O=C(O)c1ccc(N/N=C/c2cn(Cc3ccc(F)cc3)c3ccccc23)cc1	ALR H2O2 inh 98.9
Cc1ccc(C(=O)NCc2ccccn2)cc1Cl	PHOSPHO1 block 60
CC1=NN(C(N)=S)C(=O)C1N=Nc1ccc(O)cc1 (configuration not stated)	PfM18AAP inh 29.2 (no result: ALR H2O2 inh)
Cc1ccc2[nH]c(=O)c(CN(CCCN3CCOCC3)C(=O)Nc3cccc(Cl)c3)cc2c1	none
N#Cc1ccc(S(=O)(=O)N2CCN(C(=O)c3cn(-c4ccccc4)nc3-c3cccnc3)CC2)cc1	none (no result: ALR H2O2 inh, PHOSPHO1 block, PfM18AAP inh)
O=C(O)c1cccc(-c2ccc(/C=N/Nc3ccc([N+](=O)[O-])cc3)o2)c1	none
O=C(N/N=C/c1ccccn1)c1ccccc1	none
CCCSc1nc(C)c(-c2csc(C(C#N)=C3CCCC3)n2)cc1C#N	PHOSPHO1 block 74.3
COc1ccc(NC2CCCN(C(=O)CCCN3CCCCC3=O)C2)cc1 (configuration not stated)	ALR H2O2 inh 99
CC[C@@]1(C(=O)OC)N[C@H](CN(C)C(=O)Nc2ccc(Cl)cc2)[C@@H]2C(=O)N(Cc3ccccc3)C(=O)[C@@H]21	none (no result: ALR H2O2 inh, PHOSPHO1 block, PfM18AAP inh)
CCOC(=O)C1C(=O)CC(C)(O)C(C(=O)OCC)C1c1ccc(N(CC)CC)cc1 (configuration not stated)	ALR H2O2 inh 98
COc1cc(O)ccc1C(=O)CCc1ccc(O)cc1	ALR H2O2 inh 99
CC1=NN(C(N)=S)C(=O)C1N=Nc1ccc([N+](=O)[O-])cc1 (configuration not stated)	ALR H2O2 inh 79.1
O=C(Nc1ccc(-c2cn3ccsc3n2)cc1)C1CC1	PHOSPHO1 block 88
Cc1[nH]c2ccccc2c1CC#N	none
CCN1CCN(C(=O)CS(=O)(=O)Cc2nc(-c3cccc(OC)c3)oc2C)CC1	ALR H2O2 inh 99
Cc1nn(-c2ccccc2)c(Cl)c1/C=N/Nc1nc2ccccc2[nH]1	none
COc1ccc(NC2CCCN(C(=O)CCN3CCCC3=O)C2)cc1 (configuration not stated)	ALR H2O2 inh 98
Cc1cccc2c(=O)n(C(=O)c3ccccc3)c(N)nc12	none (no result: ALR H2O2 inh, PHOSPHO1 block, PfM18AAP inh)
CCNC(=S)NNC(=O)c1cc(-c2cccnc2)nc2ccccc12	ALR H2O2 inh 88
